Screening results (PubChem)
TRPML1 ag: human mucolipin-1 channel agonism | TRPML1-expressing cells, Ca2+ dye fluorescence, FDSS | activation, % (test concentration not listed) | 410,000 tested, 0.12% active; in the data active means activation above about 50%; inconclusive means mostly about 30% to 49%
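Kinetic FDSS Ca2+ read in Tet-induced TRPML1-DL cells (ABD Ca8 dye plus quencher, 45-90 min RT loading): baseline, then compound, then 110 s agonist window; EC80 agonist 54-4 at 4uM final added afterwards for a 110 s antagonist window.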
TRPV1 ag: agonists of human vanilloid receptor 1 (TRPV1) | 320,000 tested, 0.19% active | activation, % at 8.33 µM | TRPV1-expressing cells, Fluo-8 calcium influx, agonist mode | Q8NER1; in the data active means activation above about 80%; inconclusive means between about 30% and that limit
Target sequence (Q8NER1 whole entry, looked up): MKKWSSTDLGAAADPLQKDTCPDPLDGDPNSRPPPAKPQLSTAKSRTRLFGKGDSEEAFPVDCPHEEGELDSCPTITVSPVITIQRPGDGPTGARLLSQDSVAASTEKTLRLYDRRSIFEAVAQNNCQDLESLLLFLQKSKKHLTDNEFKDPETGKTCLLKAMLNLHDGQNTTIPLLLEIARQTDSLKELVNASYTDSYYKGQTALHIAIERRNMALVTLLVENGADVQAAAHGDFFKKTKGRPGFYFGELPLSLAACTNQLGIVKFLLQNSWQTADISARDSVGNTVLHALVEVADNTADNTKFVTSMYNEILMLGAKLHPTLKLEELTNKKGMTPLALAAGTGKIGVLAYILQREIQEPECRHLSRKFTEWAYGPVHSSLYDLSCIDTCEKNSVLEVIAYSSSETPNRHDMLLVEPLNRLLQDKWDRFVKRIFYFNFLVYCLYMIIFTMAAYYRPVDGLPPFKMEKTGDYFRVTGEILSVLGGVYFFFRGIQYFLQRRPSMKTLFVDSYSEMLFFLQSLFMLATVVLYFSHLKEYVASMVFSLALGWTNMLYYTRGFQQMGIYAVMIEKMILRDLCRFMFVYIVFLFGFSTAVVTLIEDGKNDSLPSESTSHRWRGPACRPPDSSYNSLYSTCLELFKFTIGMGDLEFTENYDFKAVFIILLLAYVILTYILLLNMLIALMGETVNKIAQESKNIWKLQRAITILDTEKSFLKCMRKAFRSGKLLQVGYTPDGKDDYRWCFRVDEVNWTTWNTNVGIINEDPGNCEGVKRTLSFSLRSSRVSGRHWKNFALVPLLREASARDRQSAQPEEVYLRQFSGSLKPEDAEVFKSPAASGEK
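Cells expressing TRPV1 were dye-loaded with Fluo-8 and read kinetically: 10 s baseline, 3 min after compound (agonist portion), then 2 min after EC20 capsaicin (allosteric enhancer portion). Calcium-bound dye fluorescence at 480/520 nm.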
TRPML1 blocker: inhibitors of human TRPML1 channel; Q9GZU1; TRPML1-inducible cells, Ca2+ dye fluorescence, FDSS; active compounds read low; inhibition of EC80 agonist-evoked calcium signal; 390,000 tested, 0.02% active; activity change, negative = inhibition, % (concentration not given with the values); in the data active means activity change below about -50%; inconclusive means between about -30% and that limit;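 further: stimulus is agonist 54-4 at its EC80 concentration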
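TRPML1-DL cells, Tet-induced overnight (~16 h, 37 °C) at 1,500 cells/well, were loaded with Ca8 no-wash dye plus quencher for 45-90 min at room temperature. Compounds were pinned during FDSS kinetic reading; agonist 54-4 at EC80 (4 uM final) then added.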
TRPV1 potentiator: potentiators of human vanilloid receptor 1 (TRPV1); Q8NER1; TRPV1-expressing cells, Fluo-8 calcium influx, capsaicin EC20 potentiation; potentiation, % at 8.33 µM; 320,000 tested, 0.02% active; AID 540277; in the data active means potentiation above about 80%; inconclusive means between about 30% and that limit
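TRPV1-expressing cells were cultured overnight at 35.5C and loaded with Fluo-8 calcium dye for 40 to 90 min at room temperature. After a 10 s baseline, compound was added and calcium influx was read kinetically for 3 min (ex 480/em 520 nm).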
A number is an active result; 0 = inactive; ? = inconclusive; - = no result shown; ! = a repeat was not active. Shown are actives, neighbours in structure and some others; about 0.31% of the full set was active somewhere.

SMILES | TRPML1 ag | TRPV1 ag | TRPML1 blocker | TRPV1 potentiator
CN1N/C(=C\c2ccccc2)N=C2C(=O)N(C)C(=O)N=C21 | 0 | - | - | -
COc1ccc(-c2nc3c(=O)n(C)c(=O)nc-3n(C)n2)cc1 | 0 | - | - | -
S=c1ncc2n[nH]nc2[nH]1 | 0 | - | - | -
O=C(/C=C/c1cccc2ccccc12)N1CCOCC1 | 0 | 92 | 0 | 0
O=C(Nc1cccnc1)c1ccc(F)cc1 | 0 | 0 | 0 | 0
O=C(Nc1ccc2c(c1)OCCO2)c1cc2ccccc2o1 | 0 | 80.6 | 0 | 0
Cc1cc(C)c(C(=O)N2CCCC(Nc3ccc(F)cc3)C2)o1 (centres undefined) | 0 | 83 | 0 | 0
CCOCCCNC(=O)c1ccc2c(=O)n(CCCOCC)c(=S)[nH]c2c1 | 0 | 0 | 0 | 0
COc1ccccc1NC(=O)Cn1c(=O)n(Cc2nc(-c3ccccc3)no2)c(=O)c2ccccc21 | 0 | - | 0 | -
Cc1ccc(C2C(C#N)=C(N)SC(N)=C2C#N)c(C)c1 | 64 | 0 | 0 | 0
CC(C)(C)c1cc(CCC(=O)Nc2ccncc2)cc(C(C)(C)C)c1O | 0 | - | 0 | -
CC(C)(C)C(=O)Nc1ccc2c(c1)C(=O)C(=O)c1ccccc1-2 | 0 | - | - | -
CCCCc1nn2c(=O)cc(COC(=O)c3cccc(NC(=O)CCc4ccccc4)c3)nc2s1 | 0 | - | 0 | -
O=C(CCC(=O)N1CCCC(Nc2ccccc2)C1)c1ccc(F)cc1 (centres undefined) | 0 | 86 | 0 | 0
CSCc1ccc(C(=O)N2CCCC(Nc3ccc(F)cc3)C2)o1 (centres undefined) | 0 | 84 | 0 | 0
O=C(/C=C\c1cn(-c2ccccc2)nc1-c1ccc2c(c1)OCCO2)N1CCOCC1 | 0 | 115 | 0 | 0
CC(C)c1ccc(NC(=O)c2cccc(Br)c2)cc1 | 0 | 93 | 0 | 0
O=C(NCCc1ccccc1)[C@@H]1CC=C[C@@H]2CCN(C3CC3)C(=O)[C@@H]21 | 0 | - | - | -
Cc1ccc(C2/C(=C(\O)c3c(C)nc4c(C)cccn34)C(=O)C(=O)N2CCN(C)C)o1 (centres undefined) | 0 | - | 0 | -
CCCN(C(=O)CCc1nc(-c2ccc(C)cc2)no1)c1ccc(OCC)cc1 | 0 | - | 0 | -
CC(C)CC(=NNC(=O)c1ccncc1)c1cc(Cl)ccc1O | 70.5 | - | 0 | -
COc1cccc(/C=C/c2ccnc3ccccc23)c1OC | 0 | - | - | -
O=C(Nc1cccnc1)c1ccc(N2CCCC2)c([N+](=O)[O-])c1 | 0 | 84 | 0 | 0
COc1cccc(NC(=O)Nc2ccc(C(C)(C)C)cc2)c1 | 0 | 82 | 0 | 0
C/C(CC(=O)Nc1cc(C)ccn1)=N\NC(=O)c1ccccc1C | 61 | 0 | 0 | 0
SMILES | TRPML1 ag | TRPV1 ag | TRPML1 blocker | TRPV1 potentiator
COc1cc(/C=C/c2ccnc3ccccc23)ccc1N(C)C | 58 | - | - | -
Cc1ccc(C2C(C#N)=C(N)SC(N)=C2C#N)cc1 | 0 | 0 | 0 | 0
CCCCSCCCNC(=O)Nc1cccc(OC)c1 | 0 | 83 | 0 | 0
CC(C)(C)n1nnnc1C(c1ccccc1)N1CCN(c2ncc(C(F)(F)F)cc2Cl)CC1 (centres undefined) | 57 | - | - | -
CSc1ccc(CCNC(=O)c2ccc(-n3c(C)cc4c3CCCC4)cc2)cc1 | 0 | - | 0 | -
Cc1ccc(N2CCN(C(=O)N3CCOCC3)CC2)cc1C | 0 | 0 | 0 | 0
COc1ccccc1/C=C/c1nc2ccccc2[nH]1 | 0 | - | - | -
COc1ccc(S(=O)(=O)N2CCN(C(=O)c3cc(-c4ccccc4OC)n[nH]3)CC2)cc1 | 0 | 82 | 0 | 0
Cc1cccc(Cn2cnc3c(cnn3C(C)(C)C)c2=O)c1F | 0 | - | 0 | -
COc1cn(CC(=O)Nc2ccc(C)cc2)c(CN2CCCCC2)cc1=O | 0 | - | 0 | -
Cc1cccc(N2CCN(C(=O)c3ccccn3)CC2C)c1 (centres undefined) | 0 | ? | 0 | 0
O=[N+]([O-])c1ccc2ncnc(Nc3ccc4c(c3)OCCO4)c2c1 | 0 | 0 | 0 | 0
CN(C)c1ccc(/C=C/c2ccc3ccccc3n2)cc1 | 52! | 0 | 0 | 0
CCN(CC)c1ccc(/C=N/n2c(-c3ccccc3Br)n[nH]c2=S)cc1 | 0 | 0 | 0 | 0
CCN1/C(=C/C(C)=O)Sc2ccc(OC)cc21 | 0 | 0 | 0 | 0
COc1cccc(NC(=O)c2ccc(S(=O)(=O)NCc3cccnc3)cc2)c1 | 0 | 0 | 0 | 0
COc1ccc(C(=O)C=Cc2ccc3c(c2)OCO3)cc1OC | 0 | - | 0 | -
CN(C)c1ccc(N=Nc2ccnc3ccccc23)cc1 | 0 | - | - | -
Cc1cccc(CSCCNC(=O)CN(c2ccccc2)S(=O)(=O)N(C)C)c1 | 0 | - | 0 | -
COC(=O)c1cc(NC(=O)Nc2ccccc2)ccc1Cl | 0 | 83 | 0 | 0
CCN(CC)c1ccc2cc(C(N)=O)c(=N)oc2c1 | 56 | ? | 0 | 0
CN1CCCc2cc(/C=C/c3ccnc4ccccc34)ccc21 | 52 | - | - | -
Cc1cccc(C)c1N1CCN(C(=O)N2CCOCC2)CC1 | 0 | 80.5 | 0 | 0
O=C(Nc1ccc2c3c(cccc13)CC2)c1ccc(Br)o1 | 0 | 85 | 0 | 0
CC(C)CC(c1nnnn1C(C)C)N1CCN(C(=O)c2ccco2)CC1 (centres undefined) | 0 | 0 | 0 | 0
SMILES | TRPML1 ag | TRPV1 ag | TRPML1 blocker | TRPV1 potentiator
CCCNC(=S)N1CCN(C(c2ccccc2)c2ccccc2)CC1 | 0 | ? | 0 | 0
N#C/C(=C\c1ccc(N2CCOCC2)o1)C(=O)Nc1ccc(O)cc1 | 0 | 0 | 0 | 0
Cc1nn(-c2ccccc2)c(C)c1/C=N/n1c(-c2ccccc2Br)n[nH]c1=S | 0 | 0 | -69.2 | 0
C[C@H](CO)N1C[C@H](C)[C@@H](CN(C)S(=O)(=O)c2cccc(F)c2)OCc2cnnn2CCCC1=O | 0 | - | 0 | -
O=C(Nc1cccc(C(=O)Nc2cccc(Br)c2)c1)c1ccccc1 | 0 | 0 | 0 | 0
CCNc1nc(CC)nc2c1oc1ccccc12 | 0 | 88 | 0 | 0
C=CCn1c(=O)[nH]c2nc3cc(N=CN(C)C)c(C)cc3nc2c1=O | 0 | 0 | 0 | 0
COc1cccc(CN(CC2CCCO2)S(=O)(=O)c2ccc(S(=O)(=O)N(C)C)cc2)c1 (centres undefined) | 87 | 0 | 0 | 0
CCCN1CCN(c2cc3c(cc2F)c(=O)c(S(=O)(=O)c2ccc(CC)cc2)cn3CC)CC1 | 0 | - | 0 | -
